# In PubChem BioAssay (Tox21):
# Inconclusive results are not listed. Values without a mark were called inactive. Active and inactive are the calls of the source. Calls follow the shape of the dose curve; as a rule, active = well fitted curve in the direction sought with a large enough effect in the repeat runs; inconclusive = weak or mixed curves; inactive = no such curve, though single readings can be large; an effect the other way counts as inactive or inconclusive.
# Biological target: Luciferin 4-monooxygenase (Photinus pyralis) (UniProt P08659)
# Test: qHTS assay to identify small molecule inhibitors of firefly luciferase (AID 1224835); also: nearly all actives have a fitted effect of over 25% in size
# Details: purified P. pyralis luciferase, luminescence inhibition; series mostly up to 115 µM; activity change, negative = inhibition: at the top concentration
# Method in brief: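 Quantitative HTS format; KM concentrations of both substrates. Purified P. pyralis FLuc activity quantified from luminescence images.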
# % is scaled to controls: 0 for no effect and ±100 for the full control effect; potency is read from the fitted curve at half-maximal effect.
# Sequence of Luciferin 4-monooxygenase (Photinus pyralis) (P08659 whole entry, looked up): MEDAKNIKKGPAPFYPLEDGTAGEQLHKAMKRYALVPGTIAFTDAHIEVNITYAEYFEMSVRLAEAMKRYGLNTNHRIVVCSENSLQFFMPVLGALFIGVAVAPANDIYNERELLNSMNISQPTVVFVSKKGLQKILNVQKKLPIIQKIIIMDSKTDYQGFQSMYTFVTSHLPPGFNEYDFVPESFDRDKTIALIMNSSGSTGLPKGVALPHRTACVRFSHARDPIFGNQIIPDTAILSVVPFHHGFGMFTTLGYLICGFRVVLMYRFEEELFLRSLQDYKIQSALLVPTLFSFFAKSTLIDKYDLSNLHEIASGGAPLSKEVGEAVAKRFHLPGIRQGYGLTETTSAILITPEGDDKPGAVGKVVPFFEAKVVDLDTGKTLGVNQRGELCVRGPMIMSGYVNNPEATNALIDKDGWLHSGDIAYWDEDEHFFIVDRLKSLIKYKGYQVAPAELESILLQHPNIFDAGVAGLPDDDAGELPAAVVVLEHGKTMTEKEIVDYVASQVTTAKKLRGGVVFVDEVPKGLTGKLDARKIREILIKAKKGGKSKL
Compound,"activity change, negative = inhibition",Potency
COCC(=O)N(c1c(C)cccc1C)N1CCOC1=O,1.29%,–
CC(=O)Nc1cc([As](=O)(O)O)ccc1O,-1.15% [at 52.9 µM],–
CNNC,-0.146%,–
CCC(Cl)[N+](=O)[O-] (centres undefined),1.77%,–
CCCSC(=O)Cl,6.4%,–
CC(Cl)(Cl)[N+](=O)[O-],8.52%,–
Cc1ncc2n1-c1ccc(Cl)cc1C(c1ccccc1F)=NC2,-3.73% [at 52.9 µM],–
CC1=C(C(=O)O)N2C(=O)[C@@H](N)[C@H]2SC1,-0.398% [at 23.6 µM],–
Cc1nnc2n1-c1sc(CCC(=O)N3CCOCC3)cc1C(c1ccccc1Cl)=NC2,0.979% [at 52.9 µM],–
CC1CCCCC1NC(=O)Nc1ccccc1 (centres undefined),–,35.6 µM (active)
CCCSP(=S)(OCC)Oc1ccc(Cl)cc1Cl (centres undefined),0.0541%,–
COC(=O)c1ccccc1S(=O)(=O)NC(=O)N(C)c1nc(C)nc(OC)n1,1.59%,–
CNC(=O)N(C)c1nc2ccccc2s1,–,35.6 µM (active)
CNC(=O)Oc1ccccc1C1OCCO1,0.936%,–
CCOc1nc(C(Cl)(Cl)Cl)ns1,-0.467%,–
CC(=O)[C@H]1CC[C@H]2[C@@H]3CC[C@H]4C[C@H](O)CC[C@]4(C)[C@H]3C(=O)C[C@]12C,5.77% [at 52.9 µM],–
O=CNC(N1CCN(C(NC=O)C(Cl)(Cl)Cl)CC1)C(Cl)(Cl)Cl (centres undefined),0.256%,–
Cc1cc(C)nc(Nc2ccccc2)n1,-7.95%,–
CCCCC(=O)Cl,-2.02%,–

Compound,"activity change, negative = inhibition",Potency
CCCCN(CCCCO)N=O,2.53%,–
COc1cccc2c1cc([N+](=O)[O-])c1c(C(=O)O)cc3c(c12)OCO3,–,71 µM (active)
C[C@]12CC[C@H]3[C@@H](CCC4=CC(=O)CC[C@@]43C)[C@@H]1CC[C@@H]2C(=O)O,0.731% [at 52.9 µM],–
C#CCN1C(=O)COc2cc(F)c(N3C(=O)C4=C(CCCC4)C3=O)cc21,-11.1%,–
[As]#[In],-0.9%,–
N#CCBr,3.65%,–
CCC(C)n1c(=O)[nH]c(C)c(Br)c1=O (centres undefined),3.63%,–
CCS(=O)(=O)CCSP(=O)(OC)OC,4.6%,–
C=C(C)CN(CC)c1c([N+](=O)[O-])cc(C(F)(F)F)cc1[N+](=O)[O-],1.49%,–
Fc1cc(Br)ccc1CBr,3.41% [at 52.9 µM],–
OCCSCSCCO,8.17%,–
CCCCOC(=O)[C@@H](C)Oc1ccc(Oc2ccc(C#N)cc2F)cc1,1.71%,–
CCC#N,-1.61%,–
CCC(=O)c1ccccc1,1.47%,–
CCOC(=O)C1(c2ccccc2)CCN(CCc2ccc(N)cc2)CC1,2.68% [at 52.9 µM],–
CSc1ccc(C(=O)C(C)(C)N2CCOCC2)cc1,-2.52%,–
N#CCNCC#N,11.1%,–
CC(=O)CCc1ccc2c(c1)OCO2,2.37%,–

# Test system: not listed separately
# Test: qHTS assay to identify small molecule agonists of the constitutive androstane receptor (CAR) signaling pathway - cell viability counter screen (AID 1224836); also: nearly all actives have a fitted effect of over 45% in size
# Details: HepG2-CYP2B6-hCAR viability, CellTiter-Fluor, 23 h, PK11195 added to every well; series mostly up to 92.4 µM; viability change, negative = cytotoxic: at the top concentration
# Method in brief: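 Cell viability multiplexed with the CAR agonist screen: CellTiter-Fluor fluorescence after 23 hr at 37 C. HepG2-CYP2B6-hCAR cells got compounds at 15 concentrations with PK11195 at 0.75 uM final.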
Compound,"viability change, negative = cytotoxic",Potency
COCC(=O)N(c1c(C)cccc1C)N1CCOC1=O,-1.84%,–
CC(=O)Nc1cc([As](=O)(O)O)ccc1O,1.7% [at 42.5 µM],–
CNNC,4.82%,–
CCC(Cl)[N+](=O)[O-] (centres undefined),6.49%,–
CCCSC(=O)Cl,3.08%,–
CC(Cl)(Cl)[N+](=O)[O-],-1.33%,–
Cc1ncc2n1-c1ccc(Cl)cc1C(c1ccccc1F)=NC2,8.98% [at 42.5 µM],–
CC1=C(C(=O)O)N2C(=O)[C@@H](N)[C@H]2SC1,4.01% [at 19 µM],–
Cc1nnc2n1-c1sc(CCC(=O)N3CCOCC3)cc1C(c1ccccc1Cl)=NC2,1.04% [at 42.5 µM],–
CC1CCCCC1NC(=O)Nc1ccccc1 (centres undefined),-0.61%,–
CCCSP(=S)(OCC)Oc1ccc(Cl)cc1Cl (centres undefined),-5.03%,–
COC(=O)c1ccccc1S(=O)(=O)NC(=O)N(C)c1nc(C)nc(OC)n1,4.3%,–
CNC(=O)N(C)c1nc2ccccc2s1,6.78%,–
CNC(=O)Oc1ccccc1C1OCCO1,3.91%,–
CCOc1nc(C(Cl)(Cl)Cl)ns1,-4.99%,–
CC(=O)[C@H]1CC[C@H]2[C@@H]3CC[C@H]4C[C@H](O)CC[C@]4(C)[C@H]3C(=O)C[C@]12C,-10.1% [at 42.5 µM],–
O=CNC(N1CCN(C(NC=O)C(Cl)(Cl)Cl)CC1)C(Cl)(Cl)Cl (centres undefined),4.73%,–
Cc1cc(C)nc(Nc2ccccc2)n1,6.51%,–
CCCCC(=O)Cl,2.94%,–

Compound,"viability change, negative = cytotoxic",Potency
CCCCN(CCCCO)N=O,1.8%,–
COc1cccc2c1cc([N+](=O)[O-])c1c(C(=O)O)cc3c(c12)OCO3,–,27.3 µM (active)
C[C@]12CC[C@H]3[C@@H](CCC4=CC(=O)CC[C@@]43C)[C@@H]1CC[C@@H]2C(=O)O,2.32% [at 42.5 µM],–
C#CCN1C(=O)COc2cc(F)c(N3C(=O)C4=C(CCCC4)C3=O)cc21,2.61%,–
[As]#[In],4.17%,–
N#CCBr,2.42%,–
CCC(C)n1c(=O)[nH]c(C)c(Br)c1=O (centres undefined),1.74%,–
CCS(=O)(=O)CCSP(=O)(OC)OC,0.489%,–
C=C(C)CN(CC)c1c([N+](=O)[O-])cc(C(F)(F)F)cc1[N+](=O)[O-],1.91%,–
Fc1cc(Br)ccc1CBr,1.82% [at 42.5 µM],–
OCCSCSCCO,-0.894%,–
CCCCOC(=O)[C@@H](C)Oc1ccc(Oc2ccc(C#N)cc2F)cc1,0.386%,–
CCC#N,-0.111%,–
CCC(=O)c1ccccc1,-4.5%,–
CCOC(=O)C1(c2ccccc2)CCN(CCc2ccc(N)cc2)CC1,-7.22% [at 42.5 µM],–
CSc1ccc(C(=O)C(C)(C)N2CCOCC2)cc1,-5.1%,–
N#CCNCC#N,1.83%,–
CC(=O)CCc1ccc2c(c1)OCO2,7.99%,–
